{"source": "PubChem BioAssay AID431", "about": "(Sanford-Burnham Center for Chemical Genomics, 2006)", "note": "Screen size: about 63,000 compounds; about 1,100 (1.7%) were called active. The sample holds actives, similar compounds and a random draw of the others, so the mix is not that of the screen. Entries with a potency or affinity are not part of this list. Unmarked numbers belong to inactive results.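 The calls were made as follows: active = compounds whose percent cytotoxicity in the single-dose primary screen, scaled between solvent and toxic-drug controls, exceeds 50; inactive = the rest.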", "data": [{"experiment": "viability loss of HPDE-C7K cells – cell-based, fluorescence, HTS, primary screen (AID 431);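 also: 0% = DMSO solvent wells and 100% = doxorubicin-treated wells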", "conditions": "HPDE-C7K KRASV12 cells, Alamar Blue viability, 48 h; at 10 µM; active compounds read high", "values": [{"smiles": "Cc1nc(Nc2ccncc2)c2oc3ccccc3c2n1", "cytotoxicity": "-14.9%"}, {"smiles": "COc1ccc(CNC(=O)c2cc(-c3ccco3)on2)cc1", "cytotoxicity": "-5.9%"}, {"smiles": "N#Cc1ccc(CSc2nnc(-c3ccccn3)n2-c2ccccc2)cc1", "cytotoxicity": "10.8%"}, {"smiles": "O=C1C(=C(O)c2ccccc2)C(=O)c2ccccc21", "cytotoxicity": "2%"}, {"smiles": "COCCOC(=O)c1c(C)oc2ccc(NS(=O)(=O)c3ccccc3)cc12", "cytotoxicity": "17.1%"}, {"smiles": "c1cncc(-c2nn3c(-c4ccncc4)nnc3s2)c1", "cytotoxicity": "-1%"}, {"smiles": "COc1ccc(Oc2cn[nH]c2-c2ccc(O)cc2O)cc1", "cytotoxicity": "24.9%"}, {"smiles": "CCc1ccccc1NC(=O)C(CC)Sc1nc2cc3c(cc2c(=O)n1Cc1ccco1)OCO3", "note": "(centres undefined)", "cytotoxicity": "10.9%"}, {"smiles": "CCc1ccc(-c2cn(-c3nc(C)cc(C)n3)c(=N)o2)cc1", "cytotoxicity": "54.8% (active)"}, {"smiles": "CC(OC(=O)C1CC=CCC1C(N)=O)C(Cl)=C(Cl)Cl", "note": "(centres undefined)", "cytotoxicity": "-9.4%"}, {"smiles": "CCOc1ccc(-n2c(Cc3cc(=O)[nH]c(=O)[nH]3)nnc2SC(C)C)cc1", "cytotoxicity": "-20.5%"}, {"smiles": "CCN1C(=O)c2cccc3c(NC(=O)c4ccc5c(c4)OCCO5)ccc1c23", "cytotoxicity": "95.1% (active)"}, {"smiles": "COc1ccc(C2C(C(C)=O)=C(C)N=c3s/c(=C/c4ccc5c(c4)OCO5)c(=O)n32)cc1", "note": "(centres undefined)", "cytotoxicity": "-10.1%"}, {"smiles": "COc1ccc(C2=CC(c3ccc(C)cc3)n3nnnc3N2)cc1", "note": "(centres undefined)", "cytotoxicity": "-4.4%"}, {"smiles": "Cc1cccn2c(=O)c3cc(C(=O)N4CCc5ccccc54)n(C)c3nc12", "cytotoxicity": "1.3%"}, {"smiles": "Cc1cc(Br)c(S(=O)(=O)NCCN2CCOCC2)cc1C", "cytotoxicity": "8.4%"}, {"smiles": "O=C(Nc1ccc(-c2nc3ccccc3o2)cc1)c1ccc2c(c1)OCO2", "cytotoxicity": "2%"}, {"smiles": "COc1ccccc1-c1cc(C(=O)Nc2cccnc2)no1", "cytotoxicity": "71.3% (active)"}, {"smiles": "COc1ccc2nc(C)[nH]c(=O)c2c1", "cytotoxicity": "0.4%"}, {"smiles": "Cc1cccc(N2CCN(C(=O)c3ccncc3)CC2C)c1", "note": "(centres undefined)", "cytotoxicity": "7.3%"}, {"smiles": "NC(=O)c1ccccc1NC(=O)CCc1ccccc1", "cytotoxicity": "3.2%"}, {"smiles": "C=CCOC(=O)C1=C(C)Nc2nnnn2C1c1cccc(OC)c1OC", "note": "(centres undefined)", "cytotoxicity": "1.2%"}, {"smiles": "COc1ccccc1NC(=O)CSc1nnc(-c2ccncc2)o1", "cytotoxicity": "-3.6%"}, {"smiles": "Cc1noc(C)c1COC(=O)C1CC(O)CN1S(=O)(=O)c1ccc(Cl)cc1", "note": "(centres undefined)", "cytotoxicity": "-5.6%"}, {"smiles": "Cc1ccc(Nc2nc(N3CCOCC3)nc(N3CCOCC3)n2)cc1", "cytotoxicity": "10.2%"}, {"smiles": "Cc1cc(-c2cc(-c3ccc(Cl)cc3)nc(N)c2C#N)co1", "cytotoxicity": "92% (active)"}, {"smiles": "CC1=C(C(=O)Nc2ccccc2)C(c2ccco2)C(C#N)=C(SCC(=O)Nc2cccc(C)c2C)N1", "note": "(centres undefined)", "cytotoxicity": "79.6% (active)"}, {"smiles": "Cn1nnnc1Sc1nc(-c2cccnc2)nc2ccccc12", "cytotoxicity": "109% (active)"}, {"smiles": "Nc1c(C(=O)NC2CCCC2)c2nc3ccccc3nc2n1N", "cytotoxicity": "10.7%"}, {"smiles": "COc1ccc(C(=O)N2CCOCC2)cc1Br", "cytotoxicity": "-1%"}, {"smiles": "COc1ccc(-c2[nH]c(-c3ccc(F)cc3)nc2SCC(=O)NCc2ccco2)cc1OC", "cytotoxicity": "6.3%"}, {"smiles": "COc1cccc(C(=O)Nc2ccc(-c3nc4ccccc4o3)c(O)c2)c1", "cytotoxicity": "24.7%"}, {"smiles": "Oc1ccccc1-c1nc(NCCN2CCOCC2)c2ccccc2n1", "cytotoxicity": "59.3% (active)"}, {"smiles": "COc1nc(-c2ccccc2)cc(C(F)(F)F)n1", "cytotoxicity": "-0.7%"}, {"smiles": "Cn1nnnc1SCC(=O)N1CCc2ccccc2C1", "cytotoxicity": "-12.2%"}, {"smiles": "COc1ccc(-c2[nH]ncc2-c2ccc(Cl)cc2)c(O)c1", "cytotoxicity": "47%"}, {"smiles": "Cc1nc(NCCCN2CCOCC2)c2oc3ccccc3c2n1", "cytotoxicity": "6.7%"}, {"smiles": "CCC(=O)Nc1cc(-c2nn(C)c(=O)c3ccccc23)ccc1N1CCCCC1", "cytotoxicity": "2%"}, {"smiles": "Cc1cc(C(=O)NCCN2CCN(c3cccc(Cl)c3)CC2)n(-c2ccccc2)n1", "cytotoxicity": "60.3% (active)"}, {"smiles": "COc1ccc(-n2ncc3c(N4CCN(c5cc(C)ccc5C)CC4)ncnc32)cc1", "cytotoxicity": "15.6%"}, {"smiles": "N#CC1=C(N)Oc2c(ccc3cccnc23)C1c1cccnc1", "note": "(centres undefined)", "cytotoxicity": "42.1%"}, {"smiles": "N/C(=N\\c1nc2c(c(=O)[nH]1)CCCC2)Nc1ccccc1", "cytotoxicity": "12.1%"}, {"smiles": "N#CCc1ccc(NS(=O)(=O)c2ccc(N3CCCC3=O)cc2)cc1", "cytotoxicity": "-0.7%"}, {"smiles": "CCc1nnc(NC(=O)CSc2nnc(-c3ccccc3O)n2-c2ccc(C)cc2C)s1", "cytotoxicity": "61.3% (active)"}, {"smiles": "O=C(CC12CC3CC(CC(C3)C1)C2)N1CCOCC1", "cytotoxicity": "-7.8%"}, {"smiles": "c1ccc2c(c1)CCN2CCN1CCc2ccccc21", "cytotoxicity": "1.1%"}, {"smiles": "O=C(CCCC(=O)N(CC(=O)NC1CCCC1)Cc1ccc(F)cc1)Nc1ccccn1", "cytotoxicity": "14.7%"}, {"smiles": "Cc1ccc(-n2nc(C)c3c(-c4cccs4)c(C#N)c(N)nc32)cc1", "cytotoxicity": "4%"}, {"smiles": "COc1ccc(C(=O)Oc2c(CN3CCOCC3)cc(Cl)c3cccnc23)cc1OC", "cytotoxicity": "13.7%"}, {"smiles": "CC1=CC(C)(C)N2C(=O)C3(C(C#N)=C(N)Oc4cc(C)oc(=O)c43)c3cccc1c32", "note": "(centres undefined)", "cytotoxicity": "-4.3%"}, {"smiles": "O=C(Cc1cccs1)Nc1nc2ccccc2s1", "cytotoxicity": "2.2%"}, {"smiles": "O=C(c1cccc(COc2ccc(Cl)cc2Cl)c1)N1CCN(c2ccccn2)CC1", "cytotoxicity": "99% (active)"}, {"smiles": "O=C(CSc1nnc(-c2ccc(S(=O)(=O)N3CCCC3)cc2)o1)NCc1ccco1", "cytotoxicity": "-15.4%"}, {"smiles": "Cc1cc(C)c2[nH]c(=O)c(C(c3nnnn3Cc3ccc4c(c3)OCO4)N3CCC(C)CC3)cc2c1", "note": "(centres undefined)", "cytotoxicity": "-17.3%"}, {"smiles": "CCc1cc(C(=O)Cc2ccc(F)cc2)c(O)cc1O", "cytotoxicity": "50.9% (active)"}, {"smiles": "CCOC(=O)C1C2C=CC3(CN(Cc4cccs4)C(=O)C13)O2", "note": "(centres undefined)", "cytotoxicity": "4.9%"}, {"smiles": "O=C(c1cnccn1)N1CCc2ccccc21", "cytotoxicity": "-21%"}, {"smiles": "COc1ccc(-n2nnnc2-c2cccc(OC)c2)cc1", "cytotoxicity": "60.7% (active)"}, {"smiles": "CCOC(=O)C(NC(=O)c1ccccc1)=C1C=C(C)OC(C)=C1", "cytotoxicity": "-13.9%"}, {"smiles": "CC(C)C(=O)NC(c1ccco1)c1ccc2cccnc2c1O", "note": "(centres undefined)", "cytotoxicity": "-36.3%"}, {"smiles": "CCc1oc2ccccc2c1C(=O)CCN1CCCCC1", "cytotoxicity": "9.9%"}, {"smiles": "COc1cccc(OC)c1-c1nn2c(-c3cc(-c4ccccc4)n[nH]3)nnc2s1", "cytotoxicity": "58.4% (active)"}, {"smiles": "Nc1nc(NC(=O)c2ccco2)nn1-c1ccccc1", "cytotoxicity": "4.5%"}, {"smiles": "COc1ccc(S(=O)(=O)Cc2ccc(C(=O)NCCCN(C)c3ccccc3)o2)cc1", "cytotoxicity": "2.5%"}, {"smiles": "C=C(C)COc1ccc(-c2nc(N)nc(C)c2Oc2ccccc2OC)c(O)c1", "cytotoxicity": "1.4%"}, {"smiles": "O=C(COC(=O)C(O)c1ccccc1)c1ccc2c(c1)OCCO2", "note": "(centres undefined)", "cytotoxicity": "-14.7%"}, {"smiles": "CCOC(=O)c1[nH]c(C)c(C(=O)N2CCOCC2)c1C", "cytotoxicity": "4.4%"}, {"smiles": "c1ccc(-c2cc(-c3nc(-c4cccnc4)no3)c3ccccc3n2)cc1", "cytotoxicity": "-19.7%"}, {"smiles": "CCCc1ccc(OCC(=O)O)cc1", "cytotoxicity": "2.3%"}]}]}
